HEK cytotox: HEK 293 cell cytotoxicity; HEK 293 viability, ATP luminescence (CellTiter-Glo), 48-72 h; Potency, µM (top dose mostly 115 µM), hits mostly inhibitors; 94,000 compounds, 6.6% hits; AID 1345083; further: nearly all actives have a fitted effect of over 60% in size
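HEK 293 seeded at 250 cells/well receive compound via pintool. After 48 or 72 hr at 37 degree Celsius, 5% CO2 and 95% humidity, CellTiter-Glo is dispensed and luminescence read following 10 min at room temperature.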
NIH3T3 tox: cytotoxic compounds in NIH 3T3 cells | 94,000 compounds, 4.3% hits | Potency, µM (top dose mostly 96.7 µM), usual class: inhibitors | AID 1345082 | NIH 3T3 viability, CellTiter-Glo ATP luminescence, 48-72 h; further: nearly all actives have a fitted effect of over 55% in size
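NIH 3T3 cells at 400 cells/well received 23 nL of compound by pintool and were incubated 48 or 72 h at 37 °C. Viability was read as ATP-coupled CellTiter-Glo luminescence.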
Luciferase inh: blocks purified firefly luciferase enzyme activity. purified P. pyralis luciferase, luminescence, biochemical. Potency, µM (highest dose often 115 µM), most hits filed as inhibitors. 76,000 compounds, 2.5% hits. AID 1347043; further: nearly all actives have a fitted effect of over 65% in size
Target sequence (P08659 whole entry, looked up): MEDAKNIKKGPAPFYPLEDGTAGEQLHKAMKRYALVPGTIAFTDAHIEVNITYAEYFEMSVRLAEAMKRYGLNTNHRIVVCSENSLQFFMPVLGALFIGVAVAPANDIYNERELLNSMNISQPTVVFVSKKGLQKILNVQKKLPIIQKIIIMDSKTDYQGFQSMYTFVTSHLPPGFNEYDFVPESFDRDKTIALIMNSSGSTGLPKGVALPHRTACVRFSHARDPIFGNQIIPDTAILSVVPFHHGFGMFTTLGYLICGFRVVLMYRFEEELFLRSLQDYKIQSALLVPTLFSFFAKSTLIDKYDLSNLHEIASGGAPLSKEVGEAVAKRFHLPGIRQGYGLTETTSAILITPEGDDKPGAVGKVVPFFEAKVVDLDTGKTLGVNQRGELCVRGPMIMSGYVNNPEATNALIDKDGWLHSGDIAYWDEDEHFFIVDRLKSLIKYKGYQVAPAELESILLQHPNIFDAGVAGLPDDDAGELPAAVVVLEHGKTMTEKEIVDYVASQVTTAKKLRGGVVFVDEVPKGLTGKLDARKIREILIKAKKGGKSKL
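Purified P. pyralis luciferase (10nM final) in 50mM Tris acetate pH 7.5, 10mM Mg acetate, 0.01% Tween-20, 0.05% BSA with 10uM D-luciferin and 10uM ATP. Compounds titrated qHTS. Luminescence imaged on CCD.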
hNpr1 antagonist: human Npr1 receptor antagonism; HEK293 hNpr1 GloSensor cGMP, ANP-stimulated luminescence; P16066; Potency, µM (top dose mostly 46.3 µM), usual class: inhibitors; 76,000 compounds, 1.6% hits; calls by dose curve; further: nearly all actives have a fitted effect of over 60% in size
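Compound pre-incubated 30 min at room temperature on GloSensor-loaded HEK293 cells stably carrying hNpr1 and the pGS-40F cGMP biosensor. Stimulation uses hNppA at 0.1 nM final; luminescence is taken at baseline and 20 min post-agonist.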
Of the large screens only hits and unclear results are named; the others gave an inactive call; ! = not active in a repeat. Rows were chosen to be rich in hits. Some 11% of all compounds tested hit in one or more screens of this group. Unless noted, the call rests on the fitted dose curve; in most records, active means well fitted curve in the direction sought with a large enough effect; inconclusive means small, poorly fitted or top-dose-only effect, or another doubt; inactive means no such curve, though single readings can be large; an effect the other way counts as inactive or inconclusive.

O=C(C[C@@H]1CCNC[C@@H]1Cc1cc(COc2ccccc2)on1)NCc1ccccc1	HEK cytotox 79µM, NIH3T3 tox inconclusive
CC(=O)N1CCCN(Cc2nnc(C(=O)N3CCC[C@@H]3c3cccc(F)c3)n2-c2cccnc2)CC1	HEK cytotox 35µM, NIH3T3 tox 22µM
O=C(Cc1ccccc1F)N1CCC(OCCOc2ccc(F)cc2)CC1	HEK cytotox inconclusive (no result: Luciferase inh, hNpr1 antagonist)
Cc1ccc(-c2noc([C@@H]3Cc4nc[nH]c4CN3Cc3ccccc3)n2)cc1	HEK cytotox 100µM, NIH3T3 tox 79.4µM, Luciferase inh inconclusive
CC1(C)[C@H](Cc2cc(COc3ccccc3)on2)C[C@@H]1NC1CCOCC1	HEK cytotox inconclusive, NIH3T3 tox inconclusive
Cn1cc(-c2cc(=O)c3ccnc(NCc4ccc5c(c4)OCO5)c3o2)cn1	HEK cytotox inconclusive, NIH3T3 tox 25µM, Luciferase inh inconclusive
Cc1nn2c(c1-c1ccccc1OCc1ccccc1)N(Cc1ccccc1O)CCC2	HEK cytotox inconclusive, NIH3T3 tox inconclusive, hNpr1 antagonist inconclusive
CC1(Cc2ccc3c(c2)OCO3)CCCN(C(=O)CCCn2ccnc2)C1 (centres undefined)	HEK cytotox 40µM, NIH3T3 tox inconclusive
COC(=O)[C@@H]1Cc2c([nH]c3ccccc23)[C@H]2C[C@@H](NC(C)C)C[C@@H](c3ccc(C)cc3)N21	HEK cytotox 35µM, NIH3T3 tox 40µM
COCCN1C[C@H]2CN(Cc3cccc(OC)c3)CCN2C1=O	none
COc1ccc(-c2nc(C3CC3)nc3c2CCN(Cc2cccc4ccccc24)CC3)cc1	HEK cytotox inconclusive (no result: Luciferase inh, hNpr1 antagonist)
COc1ccc(CC(=O)N2CCC3(CC2)CN([S+](=O)([O-])c2ccccc2)CCO3)cc1	none (no result: Luciferase inh, hNpr1 antagonist)
CNC(=O)[C@@H]1C[C@H](n2cc(CN(C)C(=O)NCC3CCCCC3)nn2)CN1	HEK cytotox inconclusive
Cc1nnc(-c2cc(-c3cccc(F)c3)ccn2)n1CCN1CCOCC1	HEK cytotox inconclusive, NIH3T3 tox 22.4µM
CC(C)CCN1CCc2ncc(C(=O)NCCOc3ccccc3)n2CC1	HEK cytotox 28µM, NIH3T3 tox inconclusive
CN(C)c1ccc(-c2cc3c(ccn3C)c(C(=O)NCc3cccnc3)n2)cc1	HEK cytotox inconclusive, NIH3T3 tox inconclusive, Luciferase inh inconclusive
O=C(Nc1cccc(F)c1)c1cnc2c(c1)N(C(=O)CCc1ccccc1)CCC2	HEK cytotox inconclusive
COc1cccc(-c2ccc(CN3CCCC(N[S+](=O)([O-])c4ccccc4)C3)cc2)c1 (centres undefined)	HEK cytotox 22µM, NIH3T3 tox 40µM (no result: Luciferase inh, hNpr1 antagonist)
COCCNC(=O)c1ccc2nc(-c3cccnc3)oc2c1	none (no result: Luciferase inh, hNpr1 antagonist)
COc1ccc(CN2C(=O)COC[C@@H]2[C@H](O)c2ccc(NC(=O)c3ccc(C(C)(C)C)cc3)cc2)cc1	HEK cytotox 28.2µM, NIH3T3 tox 22.4µM, Luciferase inh 14.1µM
COc1cccc(NC(=O)N2CCC(c3cc(-c4cccc(C)c4)n[nH]3)CC2)c1	HEK cytotox inconclusive, NIH3T3 tox 40µM
NCc1ccccc1-c1cnc2ccccc2c1	HEK cytotox inconclusive, NIH3T3 tox 100µM (no result: Luciferase inh, hNpr1 antagonist)
O=C(Nc1ccccc1)O[C@@H]1CO[C@H]2[C@@H]1OC[C@@H]2NCc1ccccc1	HEK cytotox inconclusive, NIH3T3 tox inconclusive
CC(C)C[C@@H]1N[C@H](C(=O)NC2CCCC2)Cc2cn(Cc3nccn3C)c3cccc1c23	HEK cytotox 40µM, NIH3T3 tox 89µM
COc1cccc(C(=O)N2CCC3(CC2)CC(Cc2ccccc2)=NO3)c1	none
Cc1noc2c(NC3CCC(O)CC3)cc(-c3ccc(F)cc3)nc12 (centres undefined)	HEK cytotox inconclusive, NIH3T3 tox 22.4µM
O=C(NC1CCN(c2ccc3nnc(C4CC4)n3n2)C1)C1CCCCC1 (centres undefined)	none (no result: Luciferase inh, hNpr1 antagonist)
O=C1COCC2(CN1Cc1ccccc1)CN(c1cccnc1)C2	NIH3T3 tox 89µM
N#Cc1ccc(C(=O)NCC(=O)N2CCCCCCNC(=O)CC2c2ccccc2)cc1 (centres undefined)	none
CSc1ccc(-c2cccc(C(=O)NCC(=O)NCC(F)F)c2)cc1	none (no result: Luciferase inh, hNpr1 antagonist)
O=C1N(CCc2ccccc2)CCOC12CCN([S+](=O)([O-])c1cccnc1)CC2	NIH3T3 tox 25µM
CC(=O)NCC1CN(C(=O)NCc2ccc(OC(F)(F)F)cc2)CC12CCCCC2 (centres undefined)	NIH3T3 tox inconclusive (no result: Luciferase inh, hNpr1 antagonist)
Cc1ccc(CNC(=O)Cn2c(N3CCc4ccccc4C3)nc(C)cc2=O)cc1	HEK cytotox inconclusive, NIH3T3 tox inconclusive, hNpr1 antagonist inconclusive
O=C(NCc1ccccc1Cl)C1CCCCN1Cc1ccc(-c2ccsc2)cc1 (centres undefined)	HEK cytotox 35.5µM, NIH3T3 tox 28.2µM (no result: Luciferase inh, hNpr1 antagonist)
CN(c1cc(=O)c2ccnc(NCc3ccc4c(c3)OCO4)c2o1)C1CCOCC1	HEK cytotox 89µM, NIH3T3 tox 32µM
O=C1NCc2ccccc2CC12CCCN(Cc1cc(F)ccc1O)C2 (centres undefined)	HEK cytotox inconclusive (no result: Luciferase inh, hNpr1 antagonist)
C=CCN1CCc2ccccc2N(CC(O)COc2ccc(OC)cc2)CCC1=O (centres undefined)	NIH3T3 tox inconclusive (no result: Luciferase inh, hNpr1 antagonist)
COCC1CN(C)CC12CCN(C(=O)CCCc1ccccc1)CC2 (centres undefined)	HEK cytotox inconclusive, NIH3T3 tox inconclusive
O=S(=O)(Cc1ccccc1)N1CCCC(Cc2noc(-c3cnccn3)n2)C1 (centres undefined)	none
Cc1cc(C)cc(-c2ccc(CN3CCCC(NC(=O)Cc4ccc(F)cc4)C3)cc2)c1 (centres undefined)	HEK cytotox 32µM, NIH3T3 tox inconclusive (no result: Luciferase inh, hNpr1 antagonist)
COc1cccc(-c2cnc3n[nH]c(-c4ccc(F)cc4C)c3n2)c1	NIH3T3 tox inconclusive
CCN1C(=O)C2(CCN(C(=O)COC)CC2)c2ccccc21	none
CCOC(=O)C(Cc1cccc(N2CCN(C(=O)c3c(Cl)cccc3Cl)CC2)c1F)OC (centres undefined)	HEK cytotox 79.4µM, NIH3T3 tox inconclusive (no result: Luciferase inh, hNpr1 antagonist)
C#CCNC(=O)c1nc2cccnc2n(CCCOC)c1=O	none (no result: Luciferase inh, hNpr1 antagonist)
CC1(C(=O)NCc2cccnc2)CCCc2cnc(Nc3ccccc3F)nc21 (centres undefined)	HEK cytotox inconclusive, NIH3T3 tox inconclusive
O=C(NCCc1ccc(Cl)cc1)c1nc(-c2ccc(Cl)nc2)c2ccccn12	HEK cytotox inconclusive (no result: Luciferase inh, hNpr1 antagonist)
COc1cccc(C(=O)N(C)Cc2ccc(F)cc2)c1	none
O=C(N[C@@H]1CN(C(=O)c2ccsc2)C[C@H]1CO)c1ccccc1	none (no result: Luciferase inh, hNpr1 antagonist)
COC(=O)[C@@H]1Cc2c([nH]c3ccccc23)[C@H]2C[C@@H](N3CCOCC3)C[C@@H](c3ccc(C(F)(F)F)cc3)N21	HEK cytotox 22µM, NIH3T3 tox 25µM
C#CCNC(=O)C1CCCN(Cc2cccc(-c3ccc(F)cc3F)c2)C1 (centres undefined)	HEK cytotox 45µM, NIH3T3 tox inconclusive (no result: Luciferase inh, hNpr1 antagonist)
Cn1ncc2c(C(=O)N3CCN(c4ncccn4)CC3)cc(-c3ccc(Cl)nc3)nc21	HEK cytotox inconclusive, NIH3T3 tox 35µM! (no result: Luciferase inh, hNpr1 antagonist)
Cc1ccc(-c2cccc(CN3CCCC3C(=O)NCc3ccccc3)c2)cc1Cl (centres undefined)	HEK cytotox 50.1µM, NIH3T3 tox 44.7µM (no result: Luciferase inh, hNpr1 antagonist)
